Compounds with a hit are over-represented: about 18% of the library has one in this group of screens.
HepG2 viability: qHTS for Inhibitors of TGF-b: Cytotox Counterscreen | HepG2 CAGA-GFP viability, ATP luminescence, 18 h | Potency, µM (series often up to 46.1 µM), inactives show at the highest dose activity change, negative = cytotoxicity, most hits filed as cytotoxic | actives 0.76% (n = 410,000); note: potency is the fitted concentration of half-maximal effect
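HepG2 CAGA-GFP cells (1000/well, DMEM with 1% FBS) received compound, then TGF-beta at 500 pg/mL final, and were incubated 18 hours at 37 degrees C. Viability was read by CellTiter-Glo luminescence. Media-only wells were set as complete cell-killing and DMSO as no toxicity.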
TGFb inhibitor: qHTS for Inhibitors of TGF-b. HepG2 CAGA-GFP TGF-b/SMAD3 reporter, GFP fluorescence, 18 h; TGF-beta stimulated, 500 pg/mL final. Potency, µM (top dose mostly 46.1 µM), for the others: top-dose activity, negative = inhibition, usual class: inhibitors. actives 1.2% (n = 410,000). AID 588855, 2011; note: potency is the fitted concentration of half-maximal effect; % is set by controls: 0 for no effect and ±100 for the full control effect; nearly all actives have a fitted effect of over 65% in size
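Using HEPG2 CAGA-GFP reporter cells at 1000 cells/well, we pinned test compounds, stimulated with recombinant TGF-beta (500 pg/mL final) and measured total well GFP after 18 h.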
DT40 TDP1 no CPT: qHTS for Inhibitors of human tyrosyl-DNA phosphodiesterase 1 (TDP1): qHTS in cells in absence of CPT; DT40 Tdp1-/- hTDP1 cells, no CPT, ATP luminescence, 48 h; Potency, µM (series often up to 46.2 µM), inactives show at the highest dose activity change, negative = growth inhibition, usual class: inhibitors; actives 15% (n = 420,000); AID 686978, 2013; note: potency is the fitted concentration of half-maximal effect; % is set by controls: 0 for no effect and ±100 for the full control effect; nearly all actives have a fitted effect of over 55% in size
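DT40 Tdp1-/-;hTDP1 cells, no CPT (DMSO vehicle only), 400 cells/well; compounds pin-transferred; ≥48 hr, 37 °C; CellTiter-Glo 30 min RT dark, luminescence read.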
DT40 TDP1 CPT: qHTS for Inhibitors of human tyrosyl-DNA phosphodiesterase 1 (TDP1): qHTS in cells in presence of CPT; chicken DT40 Tdp1-/-;hTDP1 cells + 20 nM CPT, ATP luminescence, 48 h; Potency, µM (series often up to 46.2 µM), inactives show at the top dose activity change, negative = growth inhibition, actives largely listed as inhibitors; actives 12% (n = 420,000); note: potency is the fitted concentration of half-maximal effect; % is set by controls: 0 for no effect and ±100 for the full control effect; nearly all actives have a fitted effect of over 55% in size
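Chicken DT40 Tdp1-/- cells complemented with human TDP1, 400 cells/well, exposed to compounds plus 20 nM camptothecin for at least 48 h at 37 C; viability read as ATP content by CellTiter-Glo luminescence.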
TDP1 inh: qHTS Assay for Inhibitors of Tyrosyl-DNA Phosphodiesterase (TDP1); Tyrosyl-DNA phosphodiesterase 1 (Homo sapiens), Q9NUW8; recombinant TDP1, AlphaScreen DNA substrate cleavage; actives 0.28% (n = 350,000); Potency, µM (highest dose often 130 µM), for inactives: at the highest dose activity change, negative = inhibition, usual class: inhibitors; note: potency is the fitted concentration of half-maximal effect; % is set by controls: 0 for no effect and ±100 for the full control effect; nearly all actives have a fitted effect of over 40% in size
Target sequence (Q9NUW8 whole entry, looked up): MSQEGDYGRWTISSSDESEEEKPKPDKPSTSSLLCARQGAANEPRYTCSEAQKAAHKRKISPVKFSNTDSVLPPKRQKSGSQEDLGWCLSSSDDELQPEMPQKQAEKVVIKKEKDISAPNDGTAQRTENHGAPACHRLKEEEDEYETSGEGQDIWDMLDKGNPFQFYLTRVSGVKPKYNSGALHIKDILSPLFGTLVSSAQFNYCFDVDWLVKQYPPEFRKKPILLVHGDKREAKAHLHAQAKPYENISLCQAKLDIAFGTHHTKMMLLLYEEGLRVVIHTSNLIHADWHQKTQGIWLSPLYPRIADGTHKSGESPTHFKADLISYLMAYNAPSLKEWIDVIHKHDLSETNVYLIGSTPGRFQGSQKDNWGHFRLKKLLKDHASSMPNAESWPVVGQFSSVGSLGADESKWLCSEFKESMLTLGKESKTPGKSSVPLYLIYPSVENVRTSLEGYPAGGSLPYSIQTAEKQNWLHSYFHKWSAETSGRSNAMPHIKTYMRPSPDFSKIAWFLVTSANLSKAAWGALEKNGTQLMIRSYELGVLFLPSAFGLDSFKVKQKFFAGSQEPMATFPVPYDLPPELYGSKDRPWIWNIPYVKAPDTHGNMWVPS
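AlphaScreen read-out: signal falls as enzyme removes the 3' tyrosine-FITC from a 5'-biotinylated DNA oligo (15 nM, 5 min, RT). Enzyme was E. coli-made recombinant Tdp1 at 1 nM, exposed to compound for 15 min beforehand; beads 10 ug/ml, 10 min.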
IL-1B inflam inh: qHTS for Inhibitors of Inflammasome Signaling: IL-1-beta AlphaLISA Primary Screen; AID 743279, 2014; actives 4.7% (n = 360,000); activity change, % at 57.5 µM; THP-1 LPS/ATP IL-1B secretion, AlphaLISA, 16 h; stronger effect = lower value; in the data active = activity change below about -50%; inconclusive = mostly about -30% to -49%; note: % is set by controls: 0 for no effect and ±100 for the full control effect
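THP-1 cells pretreated 1 hr with compounds (up to 57.5 uM final), then stimulated with LPS (250 ng/mL final) plus ATP (1.25 mM final); secreted IL-1B measured by AlphaLISA after 16 hr, decreased signal indicating inhibition.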
Starred values were filed as active, the others as inactive; ? = inconclusive; / = not tested or not shown; [ ] = dose if it differs, or a comment. Unless noted, calls come from the whole dose curve; as a rule, active = well fitted curve in the direction sought with a large enough effect; inconclusive = small, poorly fitted or top-dose-only effect, or another doubt; inactive = no such curve, though single readings can be large; an effect the other way counts as inactive or inconclusive.

SMILES	HepG2 viability	TGFb inhibitor	DT40 TDP1 no CPT	DT40 TDP1 CPT	TDP1 inh	IL-1B inflam inh
NC(=O)c1nsc(C(=O)N(CC(=O)NCc2ccc3c(c2)OCO3)C2CCCC2)c1N	-7%	-7%	-8%	11%	6%	-13
S=C(NCCCc1cnc[nH]1)NCCCN(Cc1ccc(Cl)cc1)c1ccc(Br)cn1	-98%	?	/	/	/	/
CC(Oc1ccccc1)C(=O)N1CCN=C1SCc1ccccc1F (stereo not drawn)	-8%	2%	?	?	5%	?
CC1(C)CC2CC(C)(CN2C(=O)c2ccccc2)C1 (stereo not drawn)	-13%	3%	-23%	16µM*	4%	25
CCC(CC)C(=O)Nc1c(C(=O)N2CCN(c3ccccc3)CC2)oc2ccccc12	-10%	?	8.2µM*	21µM*	5%	-13
CC(C)(C)Cc1c(-c2cccc(Cl)c2)nc2ccc(Cl)cn12	-60%	?	?	?	/	-20
CC1CCN(Cc2c(C(=O)N/N=C/c3cccc(Cl)c3)nnn2-c2nonc2N)CC1	-76%	?	?	?	6%	20
CCCCOc1ccccc1Cn1c(=O)sc2ccccc21	-23%	?	?	?	-4%	/
O=C(Nc1ccc(NC(=O)c2cccc([N+](=O)[O-])c2)cc1)c1cccc([N+](=O)[O-])c1	7%	2%	-37%	-1%	/	-4
O=C(Cn1nnc2c(cnn2-c2ccccc2)c1=O)NCc1cccs1	-8%	-19%	23µM*	?	0%	18
Cc1ccc(C(=O)N/N=C/c2ccc(-c3cccc(Cl)c3)o2)cn1	-12%	?	15µM*	15µM*	4%	-23
COc1cc(-c2nc(-c3ccc4c(c3)[nH]c(=O)n4C)no2)cc(OC)c1OC	-12%	-1%	-14%	-16%	9%	/
Cc1ccc(OCCOc2cccc(Br)c2)c([N+](=O)[O-])n1	2%	0%	-22%	0%	1%	-71*
CCOC(=O)N1CCN(c2nc(-c3ccc(Cl)cc3)cs2)CC1	-24%	?	?	-26%	-3%	-1
Cc1ccc(CSC2=Nc3sccc3C3=NC(=O)CN23)cc1	-47%	-8%	-5%	?	4%	15
CC(Oc1cccc(Cl)c1)C(=O)NCc1ccc(S(N)(=O)=O)cc1 (stereo not drawn)	11%	5%	26µM*	?	5%	13
N=c1c2c(ncn1CCCO)Oc1ccc3ccccc3c1C2c1ccccc1 (stereo not drawn)	-167%	?	?	?	6%	-56*
COc1ccc(CNC(=O)CN(c2cc(C)cc(C)c2)S(=O)(=O)c2c(C)noc2C)cc1	8%	15%	?	-22%	1%	15
Cc1ccc(C(=O)N2c3ccccc3N=C(c3ccccc3)C2C(=O)NC(C)C)cc1 (stereo not drawn)	/	/	?	-25%	/	-1
O=C1CCCCC1Sc1nnc(Cc2cccs2)n1CCc1ccccc1 (stereo not drawn)	-11%	1%	23µM*	?	5%	?
Cc1ccc2nc(SCC(=O)Nc3ccc4c(c3)CCC4)[nH]c2c1	-18%	-16%	?	18µM*	-2%	0
O=C(CN1CCCc2ccccc21)Nc1cc(S(=O)(=O)N2CCCC2)ccc1Cl	-21%	-16%	?	18µM*	4%	-4
CC1C(=O)N(Cc2ccccc2F)c2ccccc2N1C(=O)c1c(F)cccc1F (stereo not drawn)	-27%	?	18µM*	18µM*	/	?
CC(C)(C)c1ccc(CC(=O)N2CCC2(C)C(=O)NS(=O)(=O)c2ccc(F)cc2F)cc1 (stereo not drawn)	-15%	6%	-5%	-6%	/	-51*
O=C(NCCc1ccc(F)cc1)C(=O)NCC(c1ccco1)S(=O)(=O)c1cccs1 (stereo not drawn)	-11%	6%	?	?	-8%	/
SMILES	HepG2 viability	TGFb inhibitor	DT40 TDP1 no CPT	DT40 TDP1 CPT	TDP1 inh	IL-1B inflam inh
O=C1/C(=C/c2cccs2)SC(=S)N1CCCC(=O)N(CCO)c1ccccc1	-9%	14%	?	?	-6%	?
O=C(NCCc1ccccc1)C1CCN(Cc2ccccc2F)CC1	-23%	-25%	-10%	3%	-2%	0
CCOC(=O)C1CCN(S(=O)(=O)c2ccc(C)cc2)CC1	0%	-29%	-2%	-10%	-4%	39
CN1C(=O)[C@@](O)(CC(=O)c2ccccc2)c2cc(Br)ccc21	/	/	6.5µM*	5.8µM*	/	61
Cc1cc(C)nc(SC(C(=O)O)c2ccccc2)n1 (stereo not drawn)	12%	12%	-7%	2%	8%	12
CN(Cc1ccc(C(C)(C)C)cc1)C(=O)c1ccc2c(=O)n3c(nc2c1)CCC3	-2%	-23%	21µM*	21µM*	-6%	8
COc1ccc(N2CCN(CC(O)COc3cc(C)ccc3C)CC2)cc1 (stereo not drawn)	-34%	-20%	?	?	/	-15
Cc1ccc(-n2ncc(C(=O)NCCN3CCC(Cc4ccccc4)CC3)c2C2CCN(C(=O)OC(C)(C)C)CC2)cc1	13µM*	?	2.9µM*	4.6µM*	0%	/
